Screening results: PubChem BioAssay, National Center for Advancing Translational Sciences (NCATS)
A selection: hits, their analogues and other compounds. The true share with any hit is near 9.3%.
NPC1 promoter act: activators of NPC1 promoter; Huh7 NPC1 promoter luciferase reporter, 24 h; Potency, µM (top dose mostly 9.22 µM), without a hit: top-dose activation, actives largely listed as activators; 320,000 tested, 2.4% active; note: % of control where 0% means no effect; nearly all actives have a fitted effect of over 60% in size
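Luminescence from an NPC1 promoter-driven luciferase reporter in stably transfected Huh7 cells was measured after 24 h compound treatment at 37 °C, followed by 10 min ambient incubation with luciferase detection reagent.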
ELG1 genotox: induces genotoxicity in HEK293T cells with luciferase-tagged ELG1. 330,000 tested, 1.3% active. Potency, µM (highest dose often 46 µM), for inactives: at the top dose activity change, positive = activation, hits mostly activators. HEK293T ELG1-luciferase reporter, luminescence, 16 h; note: % of control where 0% means no effect; nearly all actives have a fitted effect of over 60% in size
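Quantitative HTS format in 1536-well plates. HEK293T ELG1-luciferase reporter cells receive test compound and are incubated 16 hr at 37 °C, 5% CO2; ONE-Glo added, 30 min room temperature, then luminescence read.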
Rab9 prom act: activates the Rab9 promoter | Potency, µM (top dose mostly 9.22 µM), for inactives: at the highest dose activation, negative = inhibition, usual class: activators | Huh7 Rab9 promoter-luciferase reporter, luminescence, 24 h | 320,000 tested, 2.8% active; note: % of control where 0% means no effect; nearly all actives have a fitted effect of over 60% in size
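Using Huh7 cells stably transfected with Rab9 promoter–luciferase, compounds were incubated 24 h at 37 °C, 5% CO2; luciferase luminescence was read 10 min after reagent addition.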
FLuc modulator: counter-screen for miR-21 project: firefly luciferase inhibitors or activators; P08659; purified FLuc, Km substrates, luminescence inhibition; Potency, µM (series often up to 57.5 µM), for the others: top-dose activity change, negative = inhibition, actives largely listed as inhibitors; 360,000 tested, 6.9% active; AID 588342;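 note: plate controls were vehicle for no effect and reference inhibitor for full effect; nearly all actives have a fitted effect of over 55% in size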
Target sequence (P08659 whole entry, looked up): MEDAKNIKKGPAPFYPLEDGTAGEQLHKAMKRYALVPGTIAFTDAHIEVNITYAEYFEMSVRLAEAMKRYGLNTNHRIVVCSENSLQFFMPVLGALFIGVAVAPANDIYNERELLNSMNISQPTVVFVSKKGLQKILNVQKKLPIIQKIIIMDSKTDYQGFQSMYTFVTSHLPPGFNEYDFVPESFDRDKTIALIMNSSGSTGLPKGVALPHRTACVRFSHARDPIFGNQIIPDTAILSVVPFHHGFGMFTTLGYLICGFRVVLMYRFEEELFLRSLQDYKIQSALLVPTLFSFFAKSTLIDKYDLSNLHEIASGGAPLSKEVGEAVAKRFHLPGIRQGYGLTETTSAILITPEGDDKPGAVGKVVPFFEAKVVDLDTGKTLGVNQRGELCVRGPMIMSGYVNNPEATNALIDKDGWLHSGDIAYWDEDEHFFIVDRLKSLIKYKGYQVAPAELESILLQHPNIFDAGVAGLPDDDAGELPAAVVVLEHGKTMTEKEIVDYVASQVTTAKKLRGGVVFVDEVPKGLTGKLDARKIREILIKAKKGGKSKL
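Purified P. pyralis luciferase, 10 nM final, with Km-level 10 uM D-luciferin and 10 uM ATP in 50 mM Tris acetate pH 7.5, 10 mM Mg acetate, 0.01% Tween-20, 0.05% BSA; 6-point qHTS titration about 60 µM downward; luminescence read.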
SMN2 splice enh: increases expression of the SMN2 splice variant; HEK293 SMN2-luciferase splicing reporter, luminescence, 30-36 h; Potency, µM (titrated, usually from 46.1 µM), without a hit: top-dose activity change, positive = activation, most hits filed as activators; 210,000 tested, 2.8% active; AID 1458; note: % of control where 0% means no effect; nearly all actives have a fitted effect of over 55% in size
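qHTS luciferase splicing reporter: luminescence rises when SMN2 exon 7 is included in transfected HEK293 cells. Compound exposure lasted 30-36 h at 37C, with 4.5 mM final sodium butyrate as control, followed by a ONE-Glo read.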
ELG1 DNA repair: inhibitors of ELG1-dependent DNA repair in HEK293T cells; HEK293T ELG1-luciferase reporter, luminescence, 16 h; DNA damage induced by 5-fluorouridine; Potency, µM (top dose mostly 46.1 µM), for inactives: at the top dose activity change, negative = inhibition, usual class: inhibitors; 330,000 tested, 2.3% active; note: % is set by controls: 0 for no effect and ±100 for the full control effect; nearly all actives have a fitted effect of over 55% in size
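Cells (2,000 per well) received 5-fluorouridine plus test compound or DMSO and were incubated 16 hr at 37 °C, 5% CO2. Luciferase activity was read by luminescence 30 min after ONE-Glo addition; signal suppression marked inhibition of damage-induced ELG1 function.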
The depositor's hits bear a star; ? = inconclusive; . = not tested or not shown; [ ] = remark or other dose. Calls come from the whole dose curve; as a rule, active = well fitted curve in the direction sought with a large enough effect; inconclusive = small, poorly fitted or top-dose-only effect, or another doubt; inactive = no such curve, though single readings can be large; an effect the other way counts as inactive or inconclusive. Potency is the fitted concentration of half-maximal effect.

SMILES | NPC1 promoter act | ELG1 genotox | Rab9 prom act | FLuc modulator | SMN2 splice enh | ELG1 DNA repair
COc1cccc(C(=O)Nc2nc3ccccc3[nH]2)c1 | 0.56µM* | 0.37µM* | 0.71µM* | 0.76µM* | ? | ?
COc1ccccc1OC(=O)CCc1nc2ccccc2s1 | 4% | -5% | -1% | 19µM* | -7% | 16%
Cc1ccc(C(=O)Nc2cnc3ccccc3c2)cc1 | ? | ? | ? | 0.076µM* | . | ?
C/C(=N\NC(=O)c1ccc2c(c1)OCO2)c1cccnc1 | ? | ? | 3.5µM* | ? | . | ?
CC(=O)Nc1cccc(C(=O)N/N=C/c2ccccc2F)c1 | 3.2µM* | 7.3µM* | 0.79µM* | 1.3µM* | ? | ?
Nc1cc(Nc2ccc(Br)cc2)nc(N)n1 | 3.5µM* | ? | ? | 13µM* | . | ?
O=[N+]([O-])c1ccccc1N/N=C\c1ccccc1Cl | ? | ? | 2.8µM* | 0.67µM* | 7.9µM* | ?
O=C(c1cc2c(ccc3ccccc32)o1)N1CCCCC1 | 1.3µM* | ? | 0.89µM* | 2.1µM* | . | ?
CSc1cccc(NC(=O)COc2ccccc2C)c1 | -1% | 5% | 3% | 15µM* | 16% | 17%
Cc1cc(C)n(-c2ccc(C(=O)Nc3ccccn3)cc2)n1 | 0.89µM* | ? | 0.5µM* | 6µM* | 1.6µM* | ?
COc1ccccc1-c1noc(-c2ccccc2C(=O)NCc2ccco2)n1 | -4% | -10% | -4% | 19µM* | -8% | ?
Cc1ccc2oc(=O)c3cc(C(=O)NCCc4ccc(Cl)cc4)sc3c2c1 | . | . | . | -1% | 3% | .
CCOc1ccc(/C=N/N2C(C)CCCC2C)cc1 (configuration not stated) | -4% | 18% | 1%[1.84 µM] | ? | . | ?
Cc1ccc(-n2ncc3c(N4CCCCCC4)ncnc32)cc1Cl | . | . | . | 0.43µM* | . | .
C#CCN1C(=O)C(O)(CC(=O)/C=C/c2ccco2)c2ccccc21 (configuration not stated) | -2% | -4% | 4% | -3% | 2% | -13%
Cc1cccc(Nc2ncccc2C(=O)O)c1C | 10% | 11% | 2% | 21µM* | . | 17%
CCOC(=O)C1=C(COC(=O)c2ccccc2[N+](=O)[O-])NC(=O)NC1C (configuration not stated) | 1% | 2% | 2% | -2% | . | 18%
CC1CN(C(=O)CCNC(=O)c2ccc(Br)cc2)CC(C)O1 (configuration not stated) | -6% | 1% | -5% | 1% | . | 17%
COc1ccc(/C=C/C(=O)N2CCCc3ccccc32)cc1 | 9% | 10% | 4% | ? | . | ?
CCOc1ccc(-n2c(SCC(=O)N3CCOCC3)nc3c([nH]c4ccccc43)c2=O)cc1 | . | . | . | -3% | . | .
O=C(O)Cc1sc(Nc2ccccc2)nc1-c1cccs1 | ? | ? | 27% | 12µM* | . | ?
O=S(=O)(NCCc1nnc2ccc(SCc3ccc(C(F)(F)F)cc3)nn12)c1ccccc1 | . | . | . | 1% | . | .
CCN(C[C@H]1N[C@@](Cc2ccccc2)(C(=O)OC)[C@H]2C(=O)N(Cc3ccccc3)C(=O)[C@@H]12)C(=O)c1ccc(F)cc1 | . | -2% | . | . | . | ?
Brc1c(-c2ccc3c(c2)OCO3)nc2ncccn12 | 16% | ? | ? | 24µM* | . | ?
Cc1cc(C)cc(NC(=O)N2CCc3ccccc3C2)c1 | ? | ? | ? | 19µM* | . | ?
Cc1cc(/C=C2/NC(=O)NC2=O)c(C)n1-c1ccccn1 | 17% | 10% | 23% | 21µM* | ? | ?
O=C(NCCCl)Nc1ccccc1OCCOc1ccccc1NC(=O)NCCCl | -4% | -3% | 0% | 0% | . | -10%
Fc1ccc(-c2nc(-c3cnccn3)no2)c(Cl)c1 | 0.45µM* | ? | 0.32µM* | 2.4µM* | . | ?
